Assay outcomes as filed in PubChem BioAssay.
HP1b chromo inh: HTS for Inhibitors of HP1-beta Chromodomain Interactions with Methylated Histone Tails | 390,000 tested, 0.56% active | Potency, µM (series often up to 114 µM), for inactives: at the highest dose activity change, negative = inhibition, most hits filed as inhibitors | AID 540317, 2011 | AlphaScreen HP1-beta / biotin-H3K9me3 peptide binding; also: potency is read from the fitted curve at half-maximal effect; nearly all actives have a fitted effect of over 70% in size
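HP1-beta protein (50 nM final) preincubated 30 min at room temperature with biotinylated H3(1-18)K9me3 peptide (50 nM) in PBS pH 7.4, 0.01% Tween-20, then compound added for 30 min. AlphaScreen streptavidin donor/nickel chelate acceptor beads (10 ug/mL final), 30 min dark, luminescence read.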
BAZ2B inh: qHTS Assay for Inhibitors of BAZ2B; AID 504333, 2011; 360,000 tested, 4.4% active; AlphaScreen BAZ2B-H3K14Ac peptide displacement; Potency, µM (series often up to 114 µM), for inactives: at the top dose activity change, negative = inhibition, hits mostly inhibitors; Bromodomain adjacent to zinc finger domain protein 2B (Homo sapiens), Q9UIF8; also: potency is read from the fitted curve at half-maximal effect; % is scaled to controls: 0 for no effect and ±100 for the full control effect; nearly all actives have a fitted effect of over 60% in size
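AlphaScreen displacement: compounds (up to 110uM) incubated 30 min at room temperature with a preformed 50 nM BAZ2B/50 nM biotinylated H3K14Ac peptide complex in PBS pH 7.4 with Tween-20. Donor and acceptor beads at 10 ug/mL final added, 20 min light-protected before reading.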
JMJD2A Tudor: qHTS Assay for Inhibitors of JMJD2A-Tudor Domain; AID 504339, 2011; AlphaScreen JMJD2A-Tudor / H3K4me3 peptide binding; Potency, µM (doses to about 114 µM), without a hit: at the highest dose activity change, negative = inhibition, hits mostly inhibitors; 390,000 tested, 4.4% active; also: potency is read from the fitted curve at half-maximal effect; % is scaled to controls: 0 for no effect and ±100 for the full control effect; nearly all actives have a fitted effect of over 50% in size
PLK1 PBD block: qHTS for Inhibitors of PLK1-PDB (polo-like kinase 1 - polo-box domain): Primary Screen | 360,000 tested, 2.8% active | AID 720504, 2013 | Plk1 PBD binding of FITC phosphopeptide, fluorescence polarization | Potency, µM, inactives show max response, negative = inhibition, usual class: inhibitors | Serine/threonine-protein kinase PLK1 (Homo sapiens), P53350; also: potency is read from the fitted curve at half-maximal effect; series mostly up to about 57 µM; % is scaled to controls: 0 for no effect and ±100 for the full control effect; nearly all actives have a fitted effect of over 65% in size
Target sequence (P53350 whole entry, looked up, the tested form may be a part): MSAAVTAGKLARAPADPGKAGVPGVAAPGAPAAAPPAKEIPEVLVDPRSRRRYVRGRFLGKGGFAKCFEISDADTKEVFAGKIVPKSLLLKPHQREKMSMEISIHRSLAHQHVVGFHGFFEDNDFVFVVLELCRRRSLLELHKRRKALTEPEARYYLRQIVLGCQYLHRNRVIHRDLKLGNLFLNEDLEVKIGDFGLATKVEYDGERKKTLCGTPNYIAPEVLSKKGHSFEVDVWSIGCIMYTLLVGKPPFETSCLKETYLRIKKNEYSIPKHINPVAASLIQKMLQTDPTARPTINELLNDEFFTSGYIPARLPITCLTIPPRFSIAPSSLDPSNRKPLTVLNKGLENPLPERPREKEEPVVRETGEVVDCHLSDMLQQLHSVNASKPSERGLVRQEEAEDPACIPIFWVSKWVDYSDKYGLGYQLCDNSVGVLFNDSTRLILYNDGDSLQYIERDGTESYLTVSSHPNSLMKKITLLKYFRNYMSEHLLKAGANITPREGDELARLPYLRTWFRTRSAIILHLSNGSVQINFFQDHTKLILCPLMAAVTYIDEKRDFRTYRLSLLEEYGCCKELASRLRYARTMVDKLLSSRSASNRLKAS
PI5P4Ka inh: qHTS for Inhibitors of phosphatidylinositol 5-phosphate 4-kinase (PI5P4K). Phosphatidylinositol 5-phosphate 4-kinase type-2 alpha (Homo sapiens), P48426. PI5P4Kalpha enzyme, ADP-Glo luminescence, 60 min; active compounds read low. max response, %. 330,000 tested, 1.2% active; active = max response of -50% or lower; inconclusive = between -30% and -50%; inactive = -30% or higher; also: value at the top dose of about 77 µM; % is scaled to controls: 0 for no effect and ±100 for the full control effect
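Reactions run in 0.038 M HEPES pH 7.4, 0.28 mM EGTA, 0.1% CHAPS and 5% DMSO, with PI5P4Kalpha, substrate, compound and 5 microM ATP final, one hour at room temperature. Readout is ADP-Glo luminescence.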
GCN5L2 inh: qHTS Assay for Inhibitors of GCN5L2. AID 504327, 2011. 390,000 tested, 0.21% active. GCN5L2 HAT assay, ThioGlo1 CoA-SH fluorescence. Potency, µM (highest dose often 58.9 µM), for inactives: at the highest dose activity change, negative = inhibition, most hits filed as inhibitors; also: potency is read from the fitted curve at half-maximal effect; % is scaled to controls: 0 for no effect and ±100 for the full control effect
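qHTS, 1536-well. 20nM enzyme, pH 7.5 HEPES/EDTA/Tween-20 buffer; 15 min compound preinc., RT. Start: 75uM H3(1-25), 70uM AcCoA, 50uM ThioGlo1. Read Ex340/Em540 at t=0 (autofluorescence flag) and t=20 min.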
Numbers without * were called inactive; u = inconclusive; x = not tested or not shown; [ ] = remark or other dose. An excerpt weighted towards active compounds, which were near 7% of everything screened. Unless noted, calls follow the shape of the dose curve; as a rule, active = well fitted curve in the direction sought with a large enough effect; inconclusive = small, poorly fitted or top-dose-only effect, or another doubt; inactive = no such curve, though single readings can be large; an effect the other way counts as inactive or inconclusive.

SMILES | HP1b chromo inh | BAZ2B inh | JMJD2A Tudor | PLK1 PBD block | PI5P4Ka inh | GCN5L2 inh
COc1ccc(S(=O)(=O)Nc2c3ccccc3nc(=O)n2-c2ccccc2)cc1 | 45% | 11% | -6% | -12% | 9 | -3%
CCOc1ccc2c(c1)-c1c(ssc1=S)C(C)(C)N2 | u | 10µM* | 25µM* | -2% | x | -6%
N#Cc1ccccc1NC(=O)Cn1cnc2onc(-c3cccc(F)c3)c2c1=O | 23%[57 µM] | 6% | -19% | x | x | -7%
COc1cc(/C=N/N(C)c2ccccc2)cc(Cl)c1O | 22µM* | 45µM* | 25µM* | 1% | 3 | -8%
Cc1oc(-c2ccc(Cl)cc2)cc1-c1nn2c(-c3ccco3)nnc2s1 | x | 35µM* | x | x | x | -14%
CCNS(=O)(=O)c1ccc(OCCNS(C)(=O)=O)cc1 | 21% | 22% | 89µM* | -9% | x | -3%
COc1cccc(/C=N/n2c(-c3cccs3)n[nH]c2=S)c1 | -3% | u | 50µM* | -15% | -11 | -8%
CCOC(=O)[C@H]1[C@H]2COc3ccccc3[C@@H]2N2C(=O)[C@@H](C)NC(=O)[C@@]12C | 18% | x | 0% | -7% | -1 | 2%
O=C(COC(=O)Cc1cn2ccsc2n1)NCc1ccc2c(c1)OCO2 | 37% | 0% | -10% | -3% | -7 | -2%
CC(C1CCN(Cc2nc(C3CC3)no2)CC1)N1CCOCC1 (configuration not stated) | 33% | -17% | -5% | -5% | 7 | 8%
COC(=O)C(Cc1cncn1COCc1ccccc1)NC(=O)OC(C)(C)C (configuration not stated) | 13% | 79µM* | u | 1% | x | 2%
O=C(c1cnc(N2CCOCC2)c2ccccc12)N1CCN(c2ccccc2)CC1 | 15%[57 µM] | -3% | -21% | x | x | -1%
Cc1nc(-c2ccc(S(=O)(=O)Nc3ccccc3C)cc2)co1 | 65% | -32% | -27% | -11% | 4 | -10%
O=S(=O)(c1ccc(-c2csc(=Nc3ccc(OC(F)(F)Cl)cc3)n2CCCO)cc1)N1CCCC1 | -27% | 89µM* | u | x | x | -15%
CN(C)c1ccc(N2C(=NC(=O)C3CCCO3)SC3CS(=O)(=O)CC32)cc1 (configuration not stated) | 9% | u | u | -7% | -4 | -11%
COC(=O)CN1C(=O)[C@H]2[C@@H](/C=C/c3ccccc3)N3C(=O)CN(Cc4ccccc4)C(=O)[C@@]3(C)[C@H]2C1=O | 19% | 2% | -27% | -9% | -4 | -22%
Cc1cccc(C(=O)Nc2ccc(C(=O)N/N=C/c3ccco3)cc2)c1 | u | x | 45µM* | 21µM* | -51* | x
OC[C@@H]1[C@@H](c2ccc(F)cc2)C(c2ccccc2)=NN1c1ccccc1 | 240% | x | 115% | -25% | 7 | -14%
O=C(O)c1ccccc1NCc1ccncc1 | 31% | -39% | -5% | -5% | x | -3%
Cc1ccc(Cn2cc(C(=O)c3ccc4c(c3)OCO4)c(=O)c3cc(C)ccc32)cc1 | -4% | -28% | u | x | x | -7%
CC1=NN(c2ccc(Cl)cc2)C(=O)C1C(c1ccccc1O)c1c(C)[nH]n(-c2ccc(Cl)cc2)c1=O (configuration not stated) | u | 35µM* | 56µM* | 24µM* | 8 | 5%
N/C(COc1cccc(Cl)c1)=N\O | 16% | -4% | -12% | -2% | -1 | -4%
CCOC(=O)CC(=O)Nc1ccc(Br)cc1C(=O)O | 0% | 11% | 56µM* | -9% | -16 | -6%
CS(=O)(=O)/C(C#N)=C\c1cnc(S(=O)(=O)c2ccccc2)s1 | x | 50µM* | x | x | x | 22%
CC(C)(S)[C@@H](N)C(=O)O | -19% | 45µM* | 4µM* | -3% | -1 | -4%
SMILES | HP1b chromo inh | BAZ2B inh | JMJD2A Tudor | PLK1 PBD block | PI5P4Ka inh | GCN5L2 inh
Cc1cc(C)cc(NS(=O)(=O)c2ccc3c(c2)C(C)(C)C(=O)N3C)c1 | 20% | u | u | 27µM* | -3 | u
S=c1[nH]nc(-c2ccccc2)n1/N=C/c1cccc(Br)c1 | 17% | -2% | -25% | u | -6 | -7%
CC1=C(C(=O)N2CCCCCC2)CC(CC(=O)NCCCN(C)C)C(=O)N1CCCN1CCCC1=O (configuration not stated) | x | x | x | x | -2 | x
CN(C)CCCOc1cccc(Oc2ccccc2)c1 | u | u | 56µM* | -3% | -6 | 2%
COC(=O)c1ccc([C@H]2Nc3ccc(S(=O)(=O)Nc4ccc(F)cc4)cc3[C@H]3C=CC[C@H]32)cc1 | -14% | u | u | x | x | -6%
COCCN(C(=O)CSc1nnc(-c2ccc(C(C)(C)C)cc2)n1N)c1c(N)n(CC(C)C)c(=O)[nH]c1=O | 40% | 5% | -4% | -5% | 1 | -2%
CCN(CC)S(=O)(=O)c1ccc(C(=O)NCc2ccc3c(c2)OCO3)cc1 | -6% | -11% | -29% | 21µM* | -3 | -10%
Cn1cc([N+](=O)[O-])c(C(=O)Nc2ccc(-c3nc4ccccc4o3)cc2)n1 | 10% | -9% | -13% | -17% | 1 | -3%
O=C(N/N=C/c1cccnc1)c1cc(O)c(O)c(O)c1 | u | 45µM* | 28µM* | u | -22 | -20%
O=C(O)c1cccc2cccc(-c3c4ccc(=O)c(O)c-4oc4c(O)c(O)ccc34)c12 | u | x | 0.79µM* | 4.7µM* | -95* | x
CCOC(=O)C1CCN(Cc2nc3ccc(Cl)cc3n2CCO)CC1 | 14µM* | 45µM* | 1.1µM* | -1% | 1 | u
CC(C)C(C(=O)O)N1C(=O)/C(=C/C=C/c2ccco2)SC1=S (configuration not stated) | u | 4.5µM* | 3.5µM* | 3µM* | -94* | u
COc1ccc(/C=N/N2C(=O)C3C4C=CC(C4)C3C2=O)cc1[N+](=O)[O-] (configuration not stated) | 22% | u | -13% | 1% | -7 | 3%
COc1ccc(S(=O)(=O)NCCC(=O)OCC(=O)NC2CC2)cc1 | 18% | x | 8% | 1% | 1 | 2%
O=c1c(CO)cc(CO)cc(CO)c1O | 15% | 10µM* | 22µM* | -15% | 5 | -13%
COc1ccc2cc1Oc1ccc(cc1)CC1c3c(cc(OC)c4c3Oc3cc5c(cc3O4)CCNC5C2)CCN1C (configuration not stated) | u | 6.3µM* | 11µM* | -1% | -4 | u
O=C(O)c1ccc(O)cc1O | 51% | -6% | -8% | -5% | 0 | -9%
Nc1c(NCc2ccccc2)c(=O)[nH]c(=O)n1Cc1ccccc1 | 22% | 0% | -17% | -11% | -11 | -3%
